Molecules are shown by their SMILES. The campaign covered roughly 96,000 compounds. About 19,000 (20%) were called active.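 How the source made its calls: active means blocking of liver enzyme CYP2C9 beyond about 50% at 5 µM (limit read from the data); inactive means the rest.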 The list is a sample of the results.

Broadly, the inhibition is the change of the read-out against control, counted positive when it falls.

The experiment deals with Cytochrome P450 2C9 (Homo sapiens) (UniProt P11712). Briefly: blockers of cytochrome P450 2C9 activity – biochemical, luminescence, ADME assay, primary screen (AID 777). Conditions: CYP2C9 Supersomes, luciferin-H conversion, at 5 µM, hits give high values.
Chain of Cytochrome P450 2C9 (Homo sapiens) (P11712 whole entry, looked up): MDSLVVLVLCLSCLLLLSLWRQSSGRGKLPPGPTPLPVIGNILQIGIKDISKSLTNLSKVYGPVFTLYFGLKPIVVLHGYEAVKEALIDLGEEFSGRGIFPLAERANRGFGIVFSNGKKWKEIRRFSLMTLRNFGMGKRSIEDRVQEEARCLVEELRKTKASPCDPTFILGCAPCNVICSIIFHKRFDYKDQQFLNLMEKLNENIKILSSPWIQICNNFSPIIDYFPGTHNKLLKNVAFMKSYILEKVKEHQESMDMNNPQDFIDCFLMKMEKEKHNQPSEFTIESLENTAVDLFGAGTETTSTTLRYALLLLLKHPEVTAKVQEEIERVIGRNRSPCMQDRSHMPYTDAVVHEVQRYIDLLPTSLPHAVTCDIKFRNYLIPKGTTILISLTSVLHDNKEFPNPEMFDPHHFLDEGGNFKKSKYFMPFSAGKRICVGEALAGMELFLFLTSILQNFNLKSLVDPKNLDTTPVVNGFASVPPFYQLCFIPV
For `O=C(O)CN1C(=O)CC(Cc2ccccc2)C1=O` (stereo not given), the inhibition is 7.4% (inactive). As to `CNC(=O)n1ccc(C(=O)N2CCCCC2)n1`, the inhibition is -19.7% (inactive). As for `Cc1ccc(-c2cnc(NC(=O)CCC(=O)N(C)Cc3ccccc3)n2C)cc1`, the figure is 3.3% (inactive); as for `O=C(c1ccco1)N1CCN(C(=O)C2c3ccccc3Oc3ccccc32)CC1`, 58.3% (active); as for `Cc1cc(C(F)(F)F)n2ncc(-c3ccccc3)c2n1`, 0.4% (inactive). Regarding `COCCCNC(=O)C1CC(=O)N(CCc2ccccc2)C1` (stereo not given), the inhibition was -3.7% (inactive).

As to `O=C(CNC(=O)c1ccc(Cl)cc1Cl)NCC(=O)Nc1ccccc1N1CCOCC1`, the inhibition is 57.6% (active). For the compound `CC1Oc2ccccc2N(Cc2cccnc2)C1=O` (stereo not given), the inhibition is 14% (inactive). As for `CC1CCN(C(NC(=O)c2ccco2)C(=O)c2ccccc2)CC1` (stereo not given), the figure is 71.6% (active). Take `COc1ccc(-c2cc3nc(C)c(CCC(=O)NC(C)CCc4ccco4)c(C)n3n2)c(OC)c1` (stereo not given): the inhibition is 37.5% (inactive).

Regarding `COc1ccc(N2CCN(C3CC(=O)N(c4ccc5c(c4)OCCO5)C3=O)CC2)cc1` (stereo not given), the inhibition was -1% (inactive).

Take `COC(=O)CCNc1ccc2c(c1)OCCO2`: the inhibition is -2.2% (inactive).

In the case of `Cc1ccc(S(=O)(=O)N2CCC(C(=O)N[C@@H](C)C(=O)NCCc3ccccc3)CC2)cc1`, the inhibition was -25.2% (inactive).

For the compound `CCOC(=O)CSc1nc2c(c(=O)n(C)c(=O)n2C)n1Cc1ccccc1F`, the inhibition was 60.5% (active). As for `O=C(Nc1ncc2c(n1)-c1ccccc1OC2)c1ccc(Cl)cc1`, the figure is 25.3% (inactive); as for `O=C1c2ccccc2C(=O)N1c1ccccc1S(=O)C(F)(F)F` (stereo not given), -4% (inactive). As for `CC1(C)CC(=O)c2sc(N)nc2C1`, the figure is 12.9% (inactive); as for `CCC(C)NC(=O)N[C@@H](CCSC)C(=O)O` (stereo not given in full), 8.8% (inactive); as for `CC(=O)c1sc2nc(SCC(=O)N3CCCCC3)[nH]c(=O)c2c1C`, 95.6% (active). As to `COc1ccc(C(=O)Nc2ccc(S(=O)(=O)Nc3onc(C)c3C)cc2)cc1OC`, the inhibition is 1.2% (inactive). With `CCCc1nc2ccccc2c(=O)n1NC(=O)c1c(O)c2ccccc2[nH]c1=O`, the inhibition was 60.6% (active). As for `Cc1ccc2[nH]c(=O)c(-c3nc4c(C)cccn4c3NCc3ccco3)cc2c1`, the figure is 13% (inactive); as for `CC(=O)NS(=O)(=O)c1ccc(NC(=S)NC(=O)C(C)(C)C)cc1`, -22.1% (inactive); as for `COC(=O)c1cc(NC(=O)CC2C(=O)NCCN2C(=O)c2ccc(F)cc2)cc(C(=O)OC)c1` (stereo not given), 46.6% (inactive).

As to `O=C(COc1ccccc1)NCCc1nc2ccccc2[nH]1`, the inhibition is 28.6% (inactive). The same measure for `COc1ccc(C2CC(=O)Nc3sc(=N)c4c(N)c(C#N)c(N)nc4c32)cc1OC` (stereo not given): 41.6% (inactive).

As to `CN(C)c1ccc(NC(=O)c2ccncc2)c2ccccc12`, the inhibition was 43.9% (inactive). As for `CCOC(=O)C1Cn2c(nc3c(c2=O)C(C)(CC)Cc2ccccc2-3)S1` (stereo not given), the figure is 94.8% (active); as for `CC(=O)c1cc(NC(=O)c2ccccc2)c(=O)oc1/C=C/N(C)C`, 46.8% (inactive); as for `O=C1N=C(N2CCCC2)S/C1=C\c1cccc(Br)c1`, -42.1% (inactive). With `N#Cc1ccc(CSc2nnc(-c3ccccn3)n2-c2ccc(Cl)cc2)cc1`, the inhibition is 7.5% (inactive). Turning to `Cc1ccc(F)cc1NC(=O)c1ccc2c(c1)OCO2`, the inhibition is 5.7% (inactive). As for `Cc1cccc2c1N(CC(=O)OC(C)C)C(=O)C2=O`, the figure is 8% (inactive); as for `CCC(=O)N1c2ccc(S(=O)(=O)CCC(=O)N3CCN(c4ccccc4)CC3)cc2CC1C` (stereo not given), 49% (inactive); as for `CC(C)c1nc(-c2ccccn2)no1`, 3.9% (inactive).

With `Cc1nnc(C)n1/N=C/c1ccc(C(C)C)cc1`, the inhibition is 8.3% (inactive). Turning to `CCN(CC)CCCNC(=O)CCc1ccccc1`, the inhibition was 1.4% (inactive). As for `O=C(CSc1nnc(-c2ccco2)n1-c1ccccc1)NCCc1ccccc1`, the inhibition is 30.9% (inactive). As for `O=C(NN1C(=O)C2C3C=CC(C4CC34)C2C1=O)c1ccc(Cl)cc1` (stereo not given), the figure is 9.6% (inactive); as for `Cc1ccc2[nH]c3c(c2c1)CN(C(=O)CN1CCN(c2ccccc2)CC1)CC3`, 30.7% (inactive). Take `COC(=O)C1=C(C)NC2=C(C(=O)c3ccccc32)C1c1ccc(-c2ccc(C(=O)O)cc2)o1` (stereo not given): the inhibition is 97.3% (active).

With `CCN(CC(=O)Nc1ccccc1OC)C(=O)Cn1cnc2ccccc2c1=O`, the inhibition was 14.4% (inactive). Regarding `Cn1c(=O)c2[nH]c(NCC3CCCO3)nc2n(-c2ccccc2)c1=O` (stereo not given), the inhibition was 10.1% (inactive).

As for `O=C(CN1C(=O)NC2(CCCCC2)C1=O)NCCC1=CCCCC1`, the inhibition was -1.7% (inactive). The same measure for `CCS(=O)(=O)Nc1cc(C(=O)OC)ccc1C(=O)OC`: 37.5% (inactive). The same measure for `CC/S(CC1CC1(Cl)Cl)=N\S(=O)(=O)c1ccc(C)cc1` (stereo not given): -9% (inactive); for `CC1Cc2ccccc2N1CC(=O)Nc1ccc2c(c1)OC(F)(F)O2` (stereo not given): 71.6% (active); for `OC1CN=C2Sc3ccccc3N2C1` (stereo not given): -6.8% (inactive).

On to `Cc1cc(Cl)c(S(=O)(=O)NCC2CCCO2)cc1OCC(N)=O` (stereo not given), for which the inhibition is -10.7% (inactive). The same measure for `O=C(CNC(=O)OCc1ccccc1)Oc1cc2oc(=O)cc(-c3ccccc3)c2cc1Cl`: 75.7% (active); for `CS(=O)(=O)N(CC(=O)N1CCN(c2cccc(Cl)c2)CC1)c1ccccc1`: 54.7% (active). As for `O=C(C1CCN(S(=O)(=O)c2cnc[nH]2)CC1)N1CCN(Cc2ccc3c(c2)OCO3)CC1`, the figure is 9.3% (inactive). The same measure for `CCCSc1nc2c(c(=O)n(C)c(=O)n2C)n1Cc1ccc(C)cc1`: 9.9% (inactive); for `CCOc1nc(OCC)nc(-n2cc(-c3ccccc3)nn2)n1`: 15.3% (inactive). For `COc1ccc(C2C(C(C)=O)=C(O)C(=O)N2c2nccs2)cc1` (stereo not given), the inhibition is 5% (inactive).

In the case of `COc1cccc(N2CCN(C3CC(=O)N(c4ccc(Cl)cc4)C3=O)CC2)c1` (stereo not given), the inhibition is 11.2% (inactive). As for `Cc1ccc(NC(=O)CCNS(=O)(=O)c2ccc3c(c2)oc(=O)n3C)cc1C`, the figure is -21.7% (inactive); as for `CCOc1cc(NC(=O)c2ccco2)c(OCC)cc1NC(=O)COc1ccccc1`, 11.6% (inactive). For the compound `Cc1nc(SCC(=O)Nc2cc(C)on2)c2c3c(sc2n1)CCCC3`, the inhibition was -1.7% (inactive).

For the compound `COc1ccc(-n2ncc3c(N4CCc5ccccc54)ncnc32)cc1`, the inhibition is -29.5% (inactive).

Consider `COc1ccc(O)c(C=Nc2cc(C)on2)c1`, for which the inhibition is -5.4% (inactive).

As for `CCN(CC)C(=O)CSc1nnc(C2CCCCC2)o1`, the inhibition is 5.7% (inactive). The same measure for `Cn1cc([N+](=O)[O-])c(C(=O)Nc2ccc3c(c2)OCCO3)n1`: 8.7% (inactive). The same measure for `COc1cc(C2C3C(=O)N(c4ccccc4)C(=O)C3ON2c2ccccc2)ccc1O` (stereo not given): 69.1% (active); for `COc1ccc(C2=NOC3(CC(=O)N(c4ccc(C)cc4)C3=O)C2)cc1` (stereo not given): 12% (inactive). As for `CCOC(=O)C1=C(CSc2nnnn2C)N(C)C(=O)NC1c1ccccc1` (stereo not given), the figure is -20.4% (inactive); as for `O=C(Nc1nnc(-c2ccc(Cl)cc2)o1)c1ccccc1Br`, 26% (inactive); as for `CCc1cc(=O)oc2cc(C)cc(OC(C)C(=O)O)c12` (stereo not given), -7.1% (inactive).

As for `CNC(=O)CN1C(=O)c2ccccc2S1(=O)=O`, the inhibition was -5.9% (inactive). Take `COc1ccc(N/N=C2/CCCCC2=O)cc1`: the inhibition was -10.8% (inactive). The same measure for `Cc1cnc(NC(=O)CSc2nnc(C)s2)s1`: 8.4% (inactive). `COC(=O)c1sc2ncccc2c1OCc1ccc(Cl)cc1Cl`: the inhibition was 9.3% (inactive). As for `CC(=O)N1C(=O)C2(Nc3ccccc3N2)c2ccccc21`, the figure is 4.4% (inactive). The same measure for `CC(C)(C)n1nnc(CCc2nnn(C(C)(C)C)n2)n1`: 3.2% (inactive); for `C=CCn1c(SCCOc2ccc(OC)cc2)nnc1C(NC(=O)c1ccc(OC)cc1)C(C)C` (stereo not given): 58.8% (active); for `Cc1nc2nc(COc3ccccc3)[nH]n2c(=O)c1Cc1ccccc1`: 17.5% (inactive).

For the compound `Cn1c(=O)c2c(nc(N3CCCCCC3)n2CC(=O)c2ccc(Br)cc2)n(C)c1=O`, the inhibition is 15.6% (inactive). The same measure for `O=C(NC(=O)c1ccc(Cl)c(Cl)c1)OC1CCS(=O)(=O)C1` (stereo not given): -16.4% (inactive); for `Cc1ccc(C)c(NC(=O)C2Cc3ccccc3CN2C(=O)OCc2ccccc2)c1` (stereo not given): 65% (active); for `CCCC(C(=O)NCc1ccco1)N(C(=O)CNS(=O)(=O)c1ccccc1)C1CCCC1` (stereo not given): 40.6% (inactive).

As to `CCOc1cccc(NC(=O)CC#N)c1`, the inhibition was -19.3% (inactive).

`COc1cccc(N2C(=O)C3CCCN3C2c2ccc(F)cc2)c1` (stereo not given): the inhibition was -9.4% (inactive). Regarding `COc1ccc(CCN(C(=O)COc2ccccc2)c2nc(-c3ccccc3)cs2)cc1OC`, the inhibition is 75.2% (active). For the compound `O=C(Cc1ccc(-n2c(=O)[nH]c3ccccc3c2=O)cc1)N1CCN(c2cccc(Cl)c2)CC1`, the inhibition is 57.5% (active). The same measure for `CC(C)Cc1ccc(S(=O)(=O)N2CCN(C(=O)c3ccco3)CC2)cc1`: 17% (inactive); for `O=C(O)c1ccc(-n2cccc2)cc1O`: 4.7% (inactive).

Consider `Cc1cc(C(F)(F)F)nn1-c1nc(-c2ccco2)cc(C(F)(F)F)n1`, for which the inhibition is 3.1% (inactive). With `CC(c1ccco1)N(C(=O)COc1ccccc1[N+](=O)[O-])c1ccccn1` (stereo not given), the inhibition is 8.1% (inactive). The same measure for `CC(C)(CNC(=O)c1cc(=O)[nH]c2ccccc12)N1CCOCC1`: 8% (inactive); for `Cc1ccc(-c2nn(C(C)(C)C)c3ncnc(N)c23)cc1`: 25.5% (inactive); for `O=C(CN1CCN(S(=O)(=O)c2ccc(Cl)s2)CC1)NCc1ccc(Cl)cc1`: 55.1% (active). In the case of `COc1cccc(CN2C(=O)CCC2(C)C(=O)NC2CCCCCC2)c1` (stereo not given), the inhibition is -58.7% (inactive). As for `CC(=O)c1cc2c(cc1N)OCO2`, the figure is 3.4% (inactive); as for `COc1ccccc1Nc1ncc(C(C)=O)c(C)n1`, 18.7% (inactive); as for `CCOc1cc(C(=S)N2CCOCC2)ccc1O`, -10.2% (inactive). For `N#CC(=C1CCCC1)c1nc(-c2ccc(Cl)cc2)cs1`, the inhibition is -6.8% (inactive). The same measure for `CCC(CC)c1nnc(NS(=O)(=O)Cc2ccccc2)s1`: 34.3% (inactive); for `CCOc1cc(S(=O)(=O)NCc2ccc3c(c2)OCO3)ccc1F`: 61% (active). `COC(=O)c1ccc(Oc2nc(NC(C)C)nc(SC)n2)cc1`: the inhibition was 37.2% (inactive). The same measure for `Cc1ncc(CC(=O)n2cc(C(=O)c3cc(Cl)ccc3O)cn2)s1`: 81.1% (active).

For the origin of these results see PubChem BioAssay AID777 (Sanford-Burnham Center for Chemical Genomics, 2007).
